NCOA2 inhibitor – inhibition of GAL4-SRC2 driven luciferase reporter, primary screen, SRC2 inhibitor project, cell-based, luminescence; AID 651957, 2012; inhibition, % at 9 µM; HEK293 GAL4-SRC2 luciferase reporter; 0.17% of 370,000 active;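 active = inhibition above the mean inhibition of all tested compounds plus 3 SD, set per campaign, cut at about 52% in these data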
LGR2 inh – inhibitors of bursicon-induced LGR2 CRE-luciferase signal, primary screen, cell-based, HEK293, CRE-luciferase reporter, bursicon stimulation. bursicon-stimulated, 4 h. inhibition, % at 9.99 µM. 0.35% of 380,000 active;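 active = drop in luminescence signal, shown as inhibition above about 50% in the replicate tests, limit read from the data, passing the limit was not always enough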;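 note: agonist challenge used bursicon conditioned medium at about half maximal strength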
NR5A2 inv ag – LRH-1 (NR5A2) inverse agonists, primary screen, cell-based, luminescence, HEK293T, StAR-luciferase reporter. LRH-1 transfected, 24 h. inhibition, % at 3.6 µM. AID 602396, 2012. Nuclear receptor subfamily 5 group A member 2 (Homo sapiens), O00482. 0.13% of 360,000 active;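 active = inhibition above the mean inhibition of all tested compounds plus 3 SD, cut at about 73% in these data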
NCOA1 inh – SRC1 coactivator transcriptional activity inhibitors, primary screen, cell-based, luminescence. AID 588354, 2011. HEK293 GAL4-SRC1 luciferase reporter. inhibition, % at 3.6 µM. 0.12% of 360,000 active;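 active = inhibition above the campaign mean plus 3 SD, with each screening campaign given its own cutoff, cut at about 60% in these data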
NCOA3 inh – SRC3 coactivator transcriptional activity inhibitors, primary screen, cell-based, luminescence. Nuclear receptor coactivator 3 (Homo sapiens), Q9Y6Q9. HEK293 GAL4-SRC3 luciferase reporter. inhibition, % at 3.6 µM. 0.17% of 360,000 active. AID 588352, 2011;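 active = inhibition above a per-campaign cutoff, the mean of all compounds plus 3 SD, cut at about 60% in these data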;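 note: higher means less SRC3-driven luciferase light from the GAL4 reporter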
Each line names hits and unclear results; the compound was inactive in the other large screens. Shown are actives, neighbours in structure and some others; about 0.48% of the full set was active somewhere.

O=C(C1CCCC1)N1CC2(C1)[C@H](c1ccccc1)[C@H](CO)N2CC1CC1	none (no result: NCOA2 inhibitor, NR5A2 inv ag, NCOA1 inh, NCOA3 inh)
CCCc1ccc(C(=O)O/N=C(\N)c2ccccn2)cc1	NCOA2 inhibitor 58.8, LGR2 inh 103.0
COC(=O)c1ccccc1NC1=C/C(=N\S(=O)(=O)c2cccs2)c2ccccc2C1=O	LGR2 inh 91
C[C@H]1CCCCO[C@H](CN(C)C(=O)Nc2ccc(F)cc2)[C@@H](C)CN([C@@H](C)CO)C(=O)c2cc(NC(=O)Nc3cccc4ccccc34)ccc2O1	none (no result: NCOA2 inhibitor, NR5A2 inv ag, NCOA1 inh, NCOA3 inh)
COc1cccc(C(=O)O/N=C(\N)c2ccccn2)c1	LGR2 inh 101.0
CCOC(=O)CNC(=O)CSc1nnc(NC(=O)c2ccc3c(c2)OCO3)s1	none
O=C(Nc1ccccn1)c1onc2c1CCCC2	LGR2 inh 79.2
Cc1ccc(S(=O)(=O)/N=C2\C=C(Nc3ccc(O)cc3)C(=O)c3ccccc32)cc1	NR5A2 inv ag 95, NCOA1 inh 90, NCOA3 inh 92 (no result: NCOA2 inhibitor, LGR2 inh)
O=[N+]([O-])c1ccc(O)c(/C=N/Nc2ccc(Cl)nn2)c1	NCOA1 inh 67.9, NCOA3 inh 81.6 (no result: LGR2 inh)
CCC(=O)N1C[C@@H](O)COC[C@@H]2O[C@@H](CC(=O)NCc3cc(F)cc(F)c3)CC[C@H]21	none (no result: NCOA2 inhibitor, NR5A2 inv ag, NCOA1 inh, NCOA3 inh)
CCCCNc1c(-c2cccc(-c3ccc(OC)cc3)c2)nc2ccc(C)cn12	LGR2 inh 68.0
C[C@@H]1CN([C@@H](C)CO)C(=O)Cc2cc(NC(=O)Cn3cnnn3)ccc2O[C@@H]1CN(C)Cc1ccc(Cl)c(Cl)c1	none (no result: NCOA2 inhibitor, NR5A2 inv ag, NCOA1 inh, NCOA3 inh)
Cc1nnsc1C(=O)N/N=C/c1ccccc1	none
c1ccc(-c2ccc(-c3nc(-c4ccccn4)no3)cc2)cc1	NCOA2 inhibitor 67, LGR2 inh 102, NCOA3 inh 66
Cc1ccc(S(=O)(=O)/N=C2\C=C(Nc3cccc(C(=O)O)c3)C(=O)c3ccccc32)c(C)c1	none
N/C(=N\OC(=O)c1ccc(=O)n(Cc2ccccc2)c1)c1ccccn1	none
O=C(COC(=O)c1ccc[nH]c1=O)Nc1ccc(S(=O)(=O)N2CCCC2)cc1	none
CCC(=O)Nc1ccc2c(c1)C(=O)N(C)C[C@@H](OC)[C@@H](C)CN(C(=O)C1CC1)[C@@H](C)CO2	none (no result: NCOA2 inhibitor, NR5A2 inv ag, NCOA1 inh, NCOA3 inh)
c1ccc(-c2noc(-c3ccno3)n2)nc1	none
Cc1noc(C)c1NC(=O)N(C)C[C@H]1Oc2c(NS(=O)(=O)c3cn(C)cn3)cccc2C(=O)N([C@@H](C)CO)C[C@H]1C	none (no result: NCOA2 inhibitor, NR5A2 inv ag, NCOA1 inh, NCOA3 inh)
Cc1ccc(S(=O)(=O)/N=C2\C=C(Nc3cccc(C(=O)O)c3)C(=O)c3ccccc32)cc1	none
COc1cc(NS(C)(=O)=O)ccc1Nc1c2ccccc2nc2ccccc12	NCOA1 inh 61.8, NCOA3 inh 64.1
CCCCNC1=CC(=O)C(=O)c2ccccc21	none
C[C@@H]1CN([C@H](C)CO)C(=O)c2cc(NS(=O)(=O)c3cccs3)ccc2O[C@@H]1CN(C)S(=O)(=O)c1cccs1	none (no result: NCOA2 inhibitor, NR5A2 inv ag, NCOA1 inh, NCOA3 inh)
O=C(/C=C/c1cn(-c2ccccc2)nc1-c1cccnc1)N1CCCC1	none
O=C(c1ccc(S(=O)(=O)N2CCCC2)cc1)N1CCCCCC1	none
O=C(/C=C/c1cn(-c2ccccc2)nc1-c1cccnc1)c1ccco1	NCOA2 inhibitor 64.0
N#Cc1c(NC(=O)CCCC(=O)O)sc2c1CCCCC2	NCOA2 inhibitor 61
CCc1ccc(/C=C2\SC(=S)N(CCCC(=O)Nc3ccccn3)C2=O)cc1	NCOA2 inhibitor 57 (no result: LGR2 inh)
O=C(O)CCC(=O)Nc1cccc(-c2csc(-c3ccccc3)n2)c1	NCOA2 inhibitor 52.5
COC(=O)C[C@H]1CC[C@H]2[C@H](COc3ccc(NC(=O)Nc4cccc(C)c4)cc3C(=O)N2C)O1	none (no result: NCOA2 inhibitor, NR5A2 inv ag, NCOA1 inh, NCOA3 inh)
CO[C@@H]1CN(C)C(=O)c2cc(NS(=O)(=O)c3cn(C)cn3)ccc2OC[C@H](C)N(CCC(F)(F)F)C[C@H]1C	none (no result: NCOA2 inhibitor, NR5A2 inv ag, NCOA1 inh, NCOA3 inh)
CCCNC(=O)CSCc1nc(-c2ccc(SC)cc2)oc1C	none
CCCCN1C=CC(=C2C(=O)c3ccccc3C2=O)C=C1	NCOA2 inhibitor 76 (no result: LGR2 inh)
COc1cc(N/N=C/c2ccc(N(C)C)cc2)ncn1	LGR2 inh 73.8
COc1ccc(C(=O)C(CN2CCOCC2)c2ccccc2)cc1 (centres undefined)	NCOA2 inhibitor 55.2, LGR2 inh 54.0
O=c1c2ccccc2cnn1CCOc1ccccc1	LGR2 inh 86.4
Cc1ccc(NC(=O)CCC(=O)N/N=C/c2ccc([N+](=O)[O-])o2)cc1C	none
CCCN1C[C@@H](C)[C@@H](OC)CN(C)C(=O)c2cc(NC(=O)CC)ccc2OC[C@H]1C	none (no result: NCOA2 inhibitor, NR5A2 inv ag, NCOA1 inh, NCOA3 inh)
CC[n+]1ccccc1/C=C/c1ccc(N(C)C)cc1	none
c1coc(-c2ccc3nncn3c2)c1	none
C[C@H](CO)N1C[C@H](C)[C@H](CN(C)Cc2ccccc2)Oc2ncc(-c3cccc(F)c3)cc2C1=O	none (no result: NCOA2 inhibitor, NR5A2 inv ag, NCOA1 inh, NCOA3 inh)
C[C@@H]1CCCCO[C@@H](CN(C)C(=O)c2ccccc2)[C@@H](C)CN([C@@H](C)CO)C(=O)c2cc(NC(=O)CCC(F)(F)F)ccc2O1	none (no result: NCOA2 inhibitor, NR5A2 inv ag, NCOA1 inh, NCOA3 inh)
c1ccc(-c2nc(-c3ccccn3)no2)cc1	LGR2 inh 87
O=C(c1ccc(F)cc1)C(CN1CCOCC1)c1ccccc1 (centres undefined)	LGR2 inh 57.9, NCOA3 inh 73.7
O=C(NCc1cccnc1)/C(=C\c1ccc(-c2ccc(Cl)c(Cl)c2)o1)S(=O)(=O)c1ccccc1	NCOA2 inhibitor 61, LGR2 inh 103, NCOA3 inh 85
C[C@@H]1CN([C@H](C)CO)C(=O)Cc2cc(NC(=O)Cc3cn(C)c4ccccc34)ccc2O[C@@H]1CN(C)S(=O)(=O)c1ccc(Cl)cc1	none (no result: NCOA2 inhibitor, NR5A2 inv ag, NCOA1 inh, NCOA3 inh)
CN(C)CCOc1ccc2c(c1)C(=O)C(=Cc1ncc([N+](=O)[O-])n1C)C2	LGR2 inh 99.6, NR5A2 inv ag 82.2
Cc1noc(C)c1S(=O)(=O)Nc1ccc2c(c1)C(=O)N([C@H](C)CO)C[C@H](C)[C@@H](CN(C)C(=O)CCCN(C)C)OCCCC[C@H](C)O2	none (no result: NCOA2 inhibitor, NR5A2 inv ag, NCOA1 inh, NCOA3 inh)
CCC1(OC(=O)CN(C)C)C(=O)OCc2c1cc1n(c2=O)Cc2cc3c(N)cccc3nc2-1 (centres undefined)	NR5A2 inv ag 85, NCOA3 inh 69 (no result: NCOA2 inhibitor, LGR2 inh)
CCOC(=O)c1ccc(Nc2ncnc3ccc(C)cc23)cc1	none
Cc1c(/C(O)=C2/C(=O)C(=O)N(Cc3cccnc3)C2c2ccccn2)cnn1-c1ccccc1 (centres undefined)	NCOA2 inhibitor 76.6, LGR2 inh 86.9, NCOA1 inh 70.0, NCOA3 inh 76.1
Cc1ccc(S(=O)(=O)/N=C2/C=C(Sc3ncn[nH]3)C(=O)c3ccccc32)cc1	NR5A2 inv ag 97, NCOA1 inh 91, NCOA3 inh 94 (no result: NCOA2 inhibitor, LGR2 inh)

Bioassay records from PubChem BioAssay.
